# From PubChem
# Compounds with a hit are over-represented: about 1.3% of the library has one in this group of screens.
# PTHR1 agonist: qHTS for PTHR1 Agonists: Primary Screen | Parathyroid hormone/parathyroid hormone-related peptide receptor (Homo sapiens), Q03431 | HEK293 GP2 PTHR1 cells, GloSensor cAMP luminescence, 1 h | Potency, µM (highest dose often 115 µM), most hits filed as activators | 0.075% of 410,000 active; also: nearly all actives have a fitted effect of over 55% in size
# Target sequence (Q03431 whole entry, looked up): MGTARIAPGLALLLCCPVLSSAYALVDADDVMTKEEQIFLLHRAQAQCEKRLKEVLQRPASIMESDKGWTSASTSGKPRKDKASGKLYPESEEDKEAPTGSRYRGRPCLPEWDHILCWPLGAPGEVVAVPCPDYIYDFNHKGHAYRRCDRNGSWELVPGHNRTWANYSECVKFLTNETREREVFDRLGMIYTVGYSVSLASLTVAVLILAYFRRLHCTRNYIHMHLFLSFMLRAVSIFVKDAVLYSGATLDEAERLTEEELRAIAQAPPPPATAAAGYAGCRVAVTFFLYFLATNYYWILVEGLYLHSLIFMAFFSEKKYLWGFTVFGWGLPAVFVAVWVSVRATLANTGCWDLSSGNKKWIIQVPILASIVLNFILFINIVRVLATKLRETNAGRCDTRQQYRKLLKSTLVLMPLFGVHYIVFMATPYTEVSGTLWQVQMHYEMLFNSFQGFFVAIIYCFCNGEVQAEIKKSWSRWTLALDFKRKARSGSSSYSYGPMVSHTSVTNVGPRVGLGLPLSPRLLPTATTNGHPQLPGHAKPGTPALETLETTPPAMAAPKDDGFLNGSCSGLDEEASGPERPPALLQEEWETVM
#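 HEK-293-derived GP2 cells expressing PTHR1 and a GloSensor cAMP reporter, 3,000/well, plated overnight, given luciferin plus IBMX (each 0.5 mM as added) for 1 h at 37 °C, then compound for 1 h at 37 °C. Luminescence was read after 15 min at room temperature.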
# miR-21 reporter: qHTS Assay for Modulators of miRNAs and/orActivators of miR-21 | HeLa miR-21 FLuc reporter, luciferase, 48 h | AID 2288, 2010 | Potency, µM (highest dose often 38.3 µM), hits mostly activators | 340,000 tested, under 10 active;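 also: miR-21 action dims this reporter so a rising signal means less miR-21 action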
#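 HeLa miR-21-FLuc reporter line, endogenous miR-21; 2000 cells/well in DMEM/10% FBS; compound titration up to ~40uM final, 48 h, 37 degree Celsius; luciferase detection reagent, 15 min lysis, CCD luminescence.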
# Giardia kill: Small Molecules that selectively kill Giardia lamblia: qHTS; 0.15% of 340,000 active; AID 540267, 2011; Giardia lamblia trophozoite viability; activity change, % at 7.66 µM, hits read low; in the data active = activity change below about -80%; inconclusive = between about -30% and that limit;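 also: parasites exposed to compound for two days anaerobically before the ATP read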
#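 Giardia lamblia trophozoites (100 cells/well) were incubated with compounds for 48 h at 37 deg C under anaerobic conditions. Viability was read as ATP content by one-step luminescence after 15-30 min at room temperature.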
# ALOX12 inh: Primary qHTS assay for inhibitors of human arachidonate 12S-lipoxygenase (ALOX12): Round 2; Potency, µM (titrated, usually from 108 µM), most hits filed as inhibitors; 1.1% of 580,000 active; Polyunsaturated fatty acid lipoxygenase ALOX12 (Homo sapiens), P18054; purified 12hLO, xylenol orange hydroperoxide absorbance
#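 Purified human 12hLO at 150 nM in 25 mM Hepes, 0.01% Triton X-100, pH 7.0, preincubated 15 min at room temperature with compound. Reaction started with 40 uM arachidonic acid, 30 min at room temperature. Hydroperoxide measured by Fe-xylenol orange, 573/405 nm absorbance ratio.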
# PINK1 modulator: A Quantitative High throughput Screen to Identify Chemical Modulators of PINK1 Expression; AID 624263, 2012; 0.2% of 410,000 active; PINK1 immunofluorescence, high-content cytometry, 24 h; Potency, µM (doses to about 76.6 µM), hits mostly activators; active = well fitted activation curve with a large enough effect; inconclusive = small, poorly fitted or top-dose-only effect; cell line not stated here; also: nearly all actives have a fitted effect of over 65% in size
#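 Fluorescence from anti-PINK1 antibody, together with nuclear and cell stains, was scanned on a laser-scanning cytometer. Before staining, stable-line cells were incubated 24 hours with compounds at 5 concentrations; primary antibody 12 h at 10 degrees C.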
# ERG Ets-DNA blk: qHTS for Small Molecule Inhibitors of the ERG Ets/DNA interaction; Transcriptional regulator ERG (Homo sapiens), P11308; fluorescence polarization, His-ERG Ets domain / labelled DNA; Potency, µM (titrated, usually from 76.9 µM), actives largely listed as inhibitors; 0.028% of 370,000 active; AID 624246, 2012; active = well fitted inhibition curve with a large enough effect in the polarisation, with a control signal flat; inconclusive = small, poorly fitted or top-dose-only effect, or effect the other way, or a change in a side signal; inactive = no such curve, though single readings can be large or run the other way; the % refers to the polarisation;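 also: polarization taken with two DNA probes labelled with fluorescein and Texas red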
#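 His-tagged ERG Ets domain (1 uM in the protein solution; 300mM KCl, 50mM Tris-HCl, 1mM EDTA, 1mM DTT, pH 7.5) received compound, then a probe mix of 5 nM fluorescein-DNA and 100nM Texas-615-DNA. Fluorescence polarization was read for both dyes.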
# Numbers stand for hits; 0 = inactive; ? = inconclusive; - = no result given. Unless noted, calls follow the shape of the dose curve; as a rule, active = well fitted curve in the direction sought with a large enough effect; inconclusive = small, poorly fitted or top-dose-only effect, or another doubt; inactive = no such curve, though single readings can be large; an effect the other way counts as inactive or inconclusive.
SMILES,PTHR1 agonist,miR-21 reporter,Giardia kill,ALOX12 inh,PINK1 modulator,ERG Ets-DNA blk
COc1ccc(C2=NNC(=O)CC2)cc1,0,0,0,0,0,0
O=C(NC(NC(=S)Nc1cccc(Cl)c1)C(Cl)(Cl)Cl)OCc1ccccc1 (stereo not given),0,?,0,?,7.9µM,-
C[C@H]1CN([C@@H](C)CO)C(=O)CCCn2cc(nn2)CO[C@@H]1CN(C)S(=O)(=O)c1cccc(F)c1,0,-,-,0,0,-
O=S(=O)(Nc1cccc(-c2ccc(N3CCCC3)nn2)c1)c1ccc(F)c(C(F)(F)F)c1,0,0,-,0,0,0
Cc1cccc(OCc2n[nH]c(=S)n2Cc2ccccc2)c1,0,0,0,?,0,0
N#Cc1c(Nc2ccccc2)c(/C=N/N=C/c2ccccc2)c[nH]c1=O,0,0,0,0,0,0
CCOc1cc(NC(=S)NCC2CCCO2)c(OCC)cc1NC(=O)c1ccccc1F (stereo not given),0,0,0,40µM,0,0
COc1ccc(-c2ccc(F)cc2)cc1[C@H]1[C@H]2C=CC[C@@H](C)[C@@H]2C(=O)N1Cc1ccccc1,0,0,0,0,?,0
CCCCCn1c(-c2ccco2)nc2nc3ccccc3nc21,0,0,0,35µM,0,0
COc1ccc(NC(=S)NCc2ccco2)cc1,0,0,0,0,0,0
O=C(Nc1nc2ccccc2[nH]1)c1ccccc1F,0,?,-89,0,0,0
CC[n+]1c(/C=C2\C=C(C)CC(C)(C)C2)sc2ccccc21,0,0,0,?,13µM,0
CN(C(=O)CSc1ncccc1C(=O)O)c1ccccc1,0,0,0,?,0,0
CC(=O)c1cccc(NC(=O)CN(C)S(=O)(=O)c2cccc3nsnc23)c1,0,0,0,0,0,0
O=C(Nc1ccccc1N1CCOCC1)c1ccccc1[N+](=O)[O-],0,0,0,0,0,0
Cn1c(COc2cc(Cl)ccc2Cl)n[nH]c1=S,-,-,-,50µM,-,-
c1ccc(Cn2c(-c3ccco3)nc3nc4ccccc4nc32)cc1,0,0,0,?,0,0
N=c1ccn(Cc2ccc(Cl)c(Cl)c2)cc1,0,?,0,0,40µM,0
Cc1cc(=O)[nH]c(SCC(=O)Nc2ccc(Br)cc2)c1C#N,0,0,0,?,16µM,0
S=C(NCc1ccco1)Nc1cc(-c2ccccc2)[nH]n1,0,0,0,5µM,0,0
CCCc1c(-c2cccc(Br)c2)ncn1Cc1cccc(-c2ccccc2)c1,0,-,-,3.5µM,-,-
CCN(C(=O)[C@@H]1CCCN1C(=O)c1cccs1)c1nc2cc(Cl)ccc2s1,0,0,0,0,0,0
COc1cc(NC(=S)NCCC(c2ccccc2)c2ccccc2)c(OC)cc1Cl,0,0,0,40µM,0,0
Cc1ccc(C(=O)O)cc1NC(=S)NC(=O)Cc1ccccc1,0,0,0,?,0,0
COc1ccc(CCNc2nc(-c3cc(OC)c(OC)c(OC)c3)cs2)cc1OC,-,-,-,7.9µM,-,-
SMILES,PTHR1 agonist,miR-21 reporter,Giardia kill,ALOX12 inh,PINK1 modulator,ERG Ets-DNA blk
CCn1c(-c2ccccc2)c[nH]c1=S,0,0,0,?,0,0
Cc1cc(C)c2c(CN3CCN(c4ccccc4)CC3)cc(=O)oc2c1,0,-,-,0,0,-
Cc1cc(=O)[nH]c(SCC(=O)Nc2ccc(F)cc2)c1C#N,0,0,0,0,0,0
COc1cc(OC)cc(-c2cc3ncccc3cn2)c1,0,-,0,32µM,0,0
O=C(Nc1ccccc1N1CCOCC1)c1ccc([N+](=O)[O-])s1,0,-,-89,0,0,0
Cc1ccc(-c2nn(-c3ccccc3)cc2C2SCC(=O)N2Cc2ccccc2)o1 (stereo not given),0,0,0,32µM,0,0
COc1ccc(S(=O)(=O)N2CCCC2C(=O)Nc2nnc(-c3cccnc3)s2)cc1 (stereo not given),0,0,0,40µM,0,-
CC(C)(C)c1ccccc1NC(=S)NC1CCCCC1,0,0,0,40µM,0,0
CN1CCN(c2ncc3nc(-c4ccc(Cl)cc4)c(=O)n(Cc4ccc(F)cc4)c3n2)CC1,-,-,-,?,0,-
O=C(c1ccc(Cl)cc1Cl)N(CCS(=O)(=O)N1CCCCC1)Cc1cccnc1,-,-,-,0.5µM,-,-
CNC(=O)COC(=O)c1cc(-c2ccco2)nc2ccccc12,0,0,0,?,0,0
Cc1cccc(NC(=S)NC2CCCCCC2)c1C,0,0,0,50µM,0,0
CC(C)n1c(=S)[nH]c2c1c(=O)[nH]c(=O)n2C,0,0,0,5µM,0,0
CS(=O)(=O)c1ccc(OCC2(CNCc3ccc(Cl)cc3)C[C@@H](O)[C@@H](O)C2)cc1 (stereo not given in full),-,-,-,0,-,-
C=CCNC(=S)N/N=C/c1ccc(N(CC)Cc2ccccc2)cc1,0,0,0,50µM,0,0
COc1ccc(C2=CC3=C(Br)C(=O)C(C)(O)C(=O)C3=CO2)cc1 (stereo not given),0,0,0,-,0,0
CN1CCN(c2ccccc2NC(=O)c2ccc([N+](=O)[O-])o2)CC1,0,0,-92,-,0,0
CNC(=O)[C@@H]1C[C@@H](O)CN1C1CCN(C(=O)CCCc2ccccc2)CC1,-,-,-,0,-,-
COc1ccc(Nc2nccc3c(=O)cc(N4CCOCC4)oc23)cn1,-,-,-,25µM,-,-
CCN(CC)c1ccc(/C=N/NC(=S)NCc2ccccc2)cc1,0,0,0,?,0,0
Cc1ccc(/C=C/C(=O)c2ccccc(=O)c2O)c(C)c1,0,0,0,32µM,0,0
CCOC(=O)c1sc(N/N=C/c2ccccc2)nc1C,0,0,0,?,0,0
CCc1nnc(NS(=O)(=O)c2ccc(N=CC3=C(O)CC(C)(C)CC3=O)cc2)s1,?,0,0,0,0,0
